An excerpt weighted towards active compounds, which were near 12% of everything screened.
USP28 block: inhibitors of human USP28 deubiquitinase; purified USP28, Ub-rhodamine cleavage fluorescence, 30 min; AID 1645857, 2021; Ubiquitin carboxyl-terminal hydrolase 28 (Homo sapiens), Q96RU2; inhibition, % at 25 µM; 3% of 47,000 active
USP17 inh: inhibitors of human USP17 deubiquitinase; purified USP17, Ub-rhodamine cleavage fluorescence, 3 h; 6.5% of 47,000 active; Ubiquitin carboxyl-terminal hydrolase 17-like protein 5 (Homo sapiens), A8MUK1; inhibition, % at 50 µM
Target sequence (A8MUK1 whole entry, looked up): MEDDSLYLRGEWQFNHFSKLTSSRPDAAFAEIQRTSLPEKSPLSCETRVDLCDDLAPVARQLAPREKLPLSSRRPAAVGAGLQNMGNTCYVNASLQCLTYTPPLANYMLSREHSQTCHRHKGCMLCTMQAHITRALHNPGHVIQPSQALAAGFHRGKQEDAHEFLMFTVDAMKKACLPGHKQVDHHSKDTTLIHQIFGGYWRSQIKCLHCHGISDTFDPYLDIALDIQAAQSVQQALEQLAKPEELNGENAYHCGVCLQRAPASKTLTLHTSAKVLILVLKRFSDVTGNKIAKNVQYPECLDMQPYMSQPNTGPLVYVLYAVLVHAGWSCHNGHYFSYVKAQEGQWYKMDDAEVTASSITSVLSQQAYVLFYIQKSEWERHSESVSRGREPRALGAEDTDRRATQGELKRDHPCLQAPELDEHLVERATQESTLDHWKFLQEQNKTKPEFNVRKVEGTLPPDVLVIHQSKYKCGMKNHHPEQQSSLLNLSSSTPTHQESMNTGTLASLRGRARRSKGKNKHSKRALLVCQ
OTUD3 inh: inhibitors of human OTUD3 deubiquitinase; OTU domain-containing protein 3 (Homo sapiens), Q5T2D3; purified OTUD3, Ub-rhodamine fluorescence, 2 h; inhibition, % at 25 µM; 0.7% of 47,000 active
USP30 inh: inhibitors of human USP30 deubiquitinase; Ubiquitin carboxyl-terminal hydrolase 30 (Homo sapiens), Q70CQ3; purified USP30, Ub-rhodamine cleavage fluorescence; inhibition, % at 25 µM; 5.3% of 47,000 active; AID 1645860, 2021
* = called active by the depositor; i = inactive; . = no result shown. Cut-off read from the data, not from the text of the source: active = inhibition above about 30%; inactive = the rest.

SMILES | USP28 block | USP17 inh | OTUD3 inh | USP30 inh
O=C(Cn1cc(C(=O)C(F)(F)F)c2ccccc21)N1CCc2ccccc21 | 28 | 52* | 23 | 37*
O=C1CC(c2ccccc2)Cc2nc(Nc3cc(Cl)cc(Cl)c3)ncc21 (centres undefined) | -9 | 33* | 6 | -5
Cc1ccc(S(=O)(=O)N(C)C)cc1NC(=O)c1cc(S(=O)(=O)N(C)Cc2ccccc2)ccc1Cl | 10 | 13 | 14 | 24
O=C(COc1ccc(F)cc1)NCC(c1ccco1)N1CCOCC1 (centres undefined) | 2 | -29 | -7 | -42
COc1ccc(C)cc1NC(=O)c1cc(-c2ccncc2)n[nH]1 | -9 | -5 | -5 | -25
Cc1ccc(OC(C)C(=O)NCc2ccc(-c3ncncc3-c3cc(C)no3)cc2)cc1 (centres undefined) | 6 | 14 | 8 | 12
Cn1c2ccccc2c(=O)c2c(=O)n(Cc3ccccc3)c(-c3ccccc3F)nc21 | 0 | 66* | -15 | -15
N#Cc1ccc(OCC(=O)Nc2ccccc2Oc2ccccc2)cc1 | 0 | 11 | 0 | -10
COc1ccc2c(c1OC)C(=O)N1CC(c3ccccc3)c3c([nH]c4ccccc34)C21 (centres undefined) | 12 | 19 | 8 | -9
Cc1ccc2nc(NC(=O)c3ccccc3Cl)[nH]c(=O)c2c1 | -6 | 46* | -1 | -13
O=C(NC1CCCC1)c1cccc(-c2ccc(N3CCCC3)nc2)c1 | -3 | 51* | -19 | -40
CC(C)(Oc1ccc(Cl)cc1)C(=O)NCc1nnnn1-c1ccc(F)cc1 | 31* | 17 | 11 | 18
CCc1noc(-c2ccnc(-n3cnc(C(=O)NC4CC4)c3)c2)n1 | 8 | 13 | 9 | 7
Cc1cc(C(=O)N2CCC3(CC2)CC(Oc2ccccc2)CO3)nc(C2(C)CCN(C)CC2)n1 (centres undefined) | 16 | 4 | 16 | 24
O=c1ccc(-c2noc(/C=C/c3ccc4c(c3)OCO4)n2)c[nH]1 | 9 | 47* | 16 | 6
Cc1nnc(SCC(=O)c2ccc3ccccc3c2)n1Cc1ccccc1 | 1 | 0 | -3 | 6
COc1cc(C2CCN(C(=O)Nc3cccc(F)c3)CC2)on1 | 3 | 2 | 2 | 4
Cc1ccc(N(CC(=O)N2CCN(c3ccccc3)CC2)S(=O)(=O)c2c(C)nn(C)c2C)cc1 | -2 | -7 | 1 | -4
O=C(c1ccn[nH]1)N1CCCCC1c1cc(C(F)(F)F)n2ccnc2n1 (centres undefined) | -23 | -24 | -16 | -79
Cc1oc(C2CC2)cc1C(=O)N1CCC2(CC1)CC1(CO2)Nc2ccccc2-n2cccc21 (centres undefined) | 17 | 71* | 2 | -5
Cc1sc(NC(=O)CN2CCCC2)nc1-c1ccc2c(c1)CCN2C(=O)c1cccc(F)c1 | 27 | 18 | 5 | 35*
O=C(COc1ccc(Cl)cc1)N1CCC(c2nc3ccccc3o2)CC1 | -22 | 0 | 2 | -60
CCN(CCCNC(=O)c1ccc(Cn2c(=O)[nH]c3ccccc3c2=O)cc1)c1ccccc1 | -6 | 59* | 3 | 3
O=C(Nc1ccc(Cl)cc1)C1CCCN(c2ncnc3nc[nH]c23)C1 (centres undefined) | -10 | 39* | -5 | -31
CN1CCCC(OC(=O)c2cc(Cl)cc(Cl)c2)C1 (centres undefined) | 23 | . | 17 | 33*
SMILES | USP28 block | USP17 inh | OTUD3 inh | USP30 inh
O=C1CC(C(=O)Nc2ccccc2F)n2nc(-c3ccccc3)cc2N1 (centres undefined) | 56* | 78* | 2 | 15
C[C@]12C(=O)N(c3ccccc3C(=O)NCCc3ccc(F)cc3)C(=O)N1CCc1c2[nH]c2ccccc12 | -14 | . | -12 | -52
O=C(C1CCCN(S(=O)(=O)c2ccc3nc(-c4ccccc4)[nH]c3c2)C1)N1CCc2ccccc21 (centres undefined) | -5 | -15 | -13 | -13
COc1cc(OC)c(NC(=O)c2sc3nc(C)nc(N4CCOCC4)c3c2C)cc1Cl | -4 | 10 | -2 | 11
O=C(CNc1nc(Nc2ccccc2F)nc(Nc2ccccc2F)n1)Nc1ccccc1 | 49* | 7 | 26 | 81*
CCOc1ccc(NC(=O)Cn2c(=O)n(CCC(=O)NCc3ccco3)c(=O)c3ccccc32)cc1 | 8 | 71* | 11 | 3
O=C(COC(=O)c1ccc2c(c1)S(=O)(=O)N=C1CCCCCN12)NCCc1ccc(F)cc1 | 2 | . | -1 | 5
Cc1ccc2c(c1)N(Cc1ccc(Cl)cc1)C(=O)CCS2 | 27 | 24 | 14 | 30*
CC(NC(=O)c1ccc(-c2nnc(-c3ccccc3)o2)cc1)c1ccc(S(C)(=O)=O)cc1 (centres undefined) | 23 | 71* | 36* | 41*
Cc1cccc(NC(=O)N2CCCC2c2ccc3c(c2)OCCCO3)c1 (centres undefined) | 11 | 13 | 16 | 17
O=[N+]([O-])c1ccc(N2CCc3nc(-c4ccccn4)ncc3C2)cc1 | 8 | 70* | -6 | 77*
COc1ccc(Cl)cc1-c1nc(-c2ccc(=O)[nH]c2)no1 | -38 | -39 | -32 | -164
COc1ccc(C2C(C(N)=O)=C(C)Nc3nc(SCc4ccccc4)nn32)cc1 (centres undefined) | -8 | -7 | 0 | -42
COc1cccc(CN2C(=O)CN(C3CCCCC3)C(=O)C2c2cccnc2)c1 (centres undefined) | 7 | -1 | 8 | 8
Cc1cnc(NC(=O)Cn2cnc3ccccc3c2=O)s1 | -7 | 40* | -4 | -2
O=C(COc1ccccc1-c1nnc(-c2ccccc2)o1)NCc1ccc(F)cc1 | 11 | 22 | 13 | 23
Cc1c(S(=O)(=O)NC2CC2)c(C)n(C)c1-c1nnc(C2CCC2)o1 | 1 | 8 | 0 | 6
O=C(NCc1ccc(Cl)cc1)c1ccc(N2CCCS2(=O)=O)cc1 | 45* | 64* | 8 | 17
Cc1cc(C2CCCN2C(=O)Cc2ccc(F)cc2Cl)no1 (centres undefined) | -2 | -4 | -4 | -3
CCOC(=O)c1cc(OCC(=O)Nc2ccc(C)cc2)c2cc(Cl)ccc2n1 | 2 | 19 | 18 | 5
Cc1ccc(S(=O)(=O)Nc2ccc3[nH]cc(Cl)c3c2)cc1 | 44* | 49* | 13 | 39*

Screening results as filed in PubChem.
